This note sets out measurements from PubChem BioAssay (Tox21).

A short description of assay [1]: Human pregnane X receptor (PXR) small molecule agonists, qHTS cell viability counter screen (AID 1346977). Further: nearly all actives have a fitted effect of over 50% in size. Further: potency means the concentration at half of the fitted maximal effect. The procedure, abridged: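 PXR-Luc HepG2 cells (2,000/well, 5% charcoal-stripped FBS) preincubated 5 hr, then exposed to compounds 24 hr at 37 C. Viability read in the same wells by CellTiter-Fluor fluorescence, reagent added at 23 hr, 1 hr incubation.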
On the technique in general: qHTS replaces the single test concentration by a dilution series.

Assay [2] can be described thus: Caspase-3/7 induction in HepG2 cells by small molecules, qHTS assay (AID 1346978). Further: nearly all actives have a fitted effect of over 15% in size. Further: potency means the concentration at half of the fitted maximal effect. The procedure, abridged: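 Wild-type HepG2 cells, 2,000/well, settled 5 hr at 37 C and 5% CO2, then compound-treated for 17 hr; caspase-3/7 activity read by luminescent Caspase-Glo 3/7 after 30 min at room temperature.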
A short description of assay [3]: Caspase-3/7 induction in CHO-K1 cells by small molecules, qHTS cell viability counter screen (AID 1346979). Further: nearly all actives have a fitted effect of over 35% in size. Further: potency means the concentration at half of the fitted maximal effect. The procedure, abridged: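 Wild-type CHO-K1 cells (1,500/well) treated with compound after 5 h plating; after 16 h at 37C, viability read as CellTiter-Fluor fluorescence following 1 h reagent incubation, in the same wells as the caspase read.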
In assay [4] the target is Nuclear receptor subfamily 1 group I member 2 (Homo sapiens) (UniProt O75469). As to the kind of experiment: Human pregnane X receptor (PXR) small molecule agonists, qHTS assay (AID 1346982). Further: nearly all actives have a fitted effect of over 35% in size. Further: potency means the concentration at half of the fitted maximal effect. An outline of the steps:
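HepG2 PXR-Luc reporter line, 5% charcoal-stripped FBS; 5 hr pre-incubation, compound (DMSO) 24 hr at 37 C/5% CO2; ONE-Glo 30 min RT; luminescence read-out.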

Assay [5] concerns the target Cytochrome P450 2D6 (Homo sapiens) (UniProt P10635). Put plainly: Cytochrome P450 Family 2 Subfamily D Member 6 (CYP2D6) small molecule antagonists: luciferase reporter qHTS assay (AID 1671196). Further: nearly all actives have a fitted effect of over 50% in size. Further: potency means the concentration at half of the fitted maximal effect. An outline of the steps:
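Luminogenic proluciferin substrate, CYP2D6 enzyme; 10 min RT preincubation with compound, NADPH regeneration system added, 1 h RT. Stop/detection reagent, 20 min RT, luminescence read (RLU). Signal proportional to CYP activity.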

Assay [6] addresses Cytochrome P450 2C19 (Homo sapiens) (UniProt P33261). Put plainly: Cytochrome P450 Family 2 Subfamily C Member 19 (CYP2C19) small molecule antagonists: luciferase reporter qHTS assay (AID 1671197). Further: nearly all actives have a fitted effect of over 65% in size. Further: potency means the concentration at half of the fitted maximal effect. An outline of the steps: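 Light output is proportional to CYP2C19 activity: proluciferin substrate is converted to luciferin, then detected by a luciferin detection reagent that also stops the 1 h, 37C NADPH-driven reaction. Ketoconazole serves as positive control.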
(In a reporter assay the amount or activity of a reporter protein is the signal.)

Assay [7] addresses Cytochrome P450 2C9 (Homo sapiens) (UniProt P11712). As to the kind of experiment: Cytochrome P450 Family 2 Subfamily C Member 9 (CYP2C9) small molecule antagonists: luciferase reporter qHTS assay (AID 1671198). Further: nearly all actives have a fitted effect of over 50% in size. Further: potency means the concentration at half of the fitted maximal effect. An outline of the steps:
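P450-Glo proluciferin substrate with CYP2C9 enzyme; 10 min RT preincubation, then NADPH regeneration 1 h at 37C; luciferin detection reagent 20 min RT, luminescence in relative luminescence units.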

In assay [8] the target is Cytochrome P450 1A2 (Homo sapiens) (UniProt P05177). As to the kind of experiment: Cytochrome P450 Family 1 Subfamily A Member 2 (CYP1A2) small molecule antagonists: luciferase reporter qHTS assay (AID 1671199). Further: nearly all actives have a fitted effect of over 50% in size. Further: potency means the concentration at half of the fitted maximal effect. The procedure, abridged:
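Luminescence readout (relative luminescence units) after luciferin detection reagent, 20 min RT. Preceded by 1 h room-temperature CYP1A2 reaction with NADPH regeneration solution following 10 min compound preincubation with enzyme and proluciferin substrate. Furafylline positive control.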

Assay [9] deals with Voltage-gated inwardly rectifying potassium channel KCNH2 (Homo sapiens) (UniProt Q12809). Put plainly: Human Ether-a-go-go-Related Gene (hERG) channel small molecule antagonists: fluorescence cell-based qHTS assay (AID 1671200). Further: nearly all actives have a fitted effect of over 50% in size. Further: potency means the concentration at half of the fitted maximal effect. An outline of the steps: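 hERG-U2OS cells plated overnight at 37 C, loaded with FluxOR II dye 1 h at RT in dark; after 10 min, thallium stimulus added. Fluorescence (480/540 nm) read kinetically for 2 min at 1 s intervals.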
Chain of Voltage-gated inwardly rectifying potassium channel KCNH2 (Homo sapiens) (Q12809 whole entry, looked up): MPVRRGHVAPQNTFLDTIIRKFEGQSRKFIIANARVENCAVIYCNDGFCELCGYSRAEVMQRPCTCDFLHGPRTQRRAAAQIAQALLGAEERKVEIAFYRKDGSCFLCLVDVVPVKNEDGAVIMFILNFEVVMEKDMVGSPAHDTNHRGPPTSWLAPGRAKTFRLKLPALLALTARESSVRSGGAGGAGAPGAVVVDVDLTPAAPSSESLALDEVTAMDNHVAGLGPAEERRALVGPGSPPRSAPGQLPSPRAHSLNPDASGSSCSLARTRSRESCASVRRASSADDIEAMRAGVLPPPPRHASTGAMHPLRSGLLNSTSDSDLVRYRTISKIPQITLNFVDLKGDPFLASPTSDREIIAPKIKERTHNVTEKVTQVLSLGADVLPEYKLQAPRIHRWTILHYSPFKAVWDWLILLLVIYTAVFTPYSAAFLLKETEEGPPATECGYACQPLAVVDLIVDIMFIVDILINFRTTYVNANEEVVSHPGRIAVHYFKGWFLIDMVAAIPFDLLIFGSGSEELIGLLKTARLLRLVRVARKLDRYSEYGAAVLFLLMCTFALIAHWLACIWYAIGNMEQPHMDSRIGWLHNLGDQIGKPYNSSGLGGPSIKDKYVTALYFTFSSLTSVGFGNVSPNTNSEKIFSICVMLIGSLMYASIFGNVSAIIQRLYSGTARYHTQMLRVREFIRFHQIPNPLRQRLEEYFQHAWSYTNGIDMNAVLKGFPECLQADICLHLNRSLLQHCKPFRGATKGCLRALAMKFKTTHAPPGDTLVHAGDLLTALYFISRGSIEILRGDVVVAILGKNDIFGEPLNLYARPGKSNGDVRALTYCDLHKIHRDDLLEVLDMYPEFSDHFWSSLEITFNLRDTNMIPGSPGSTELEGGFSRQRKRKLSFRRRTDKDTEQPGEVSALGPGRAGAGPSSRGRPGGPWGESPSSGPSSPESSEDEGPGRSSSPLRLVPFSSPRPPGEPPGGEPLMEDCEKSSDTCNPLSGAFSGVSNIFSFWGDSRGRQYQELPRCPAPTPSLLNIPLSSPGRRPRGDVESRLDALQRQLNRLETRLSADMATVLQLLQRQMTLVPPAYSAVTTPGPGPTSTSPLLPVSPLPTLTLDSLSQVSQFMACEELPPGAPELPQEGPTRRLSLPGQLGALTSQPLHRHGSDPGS

Assay [10] addresses Cytochrome P450 3A4 (Homo sapiens) (UniProt P08684). As to the kind of experiment: Cytochrome P450 Family 3 Subfamily A Member 4 (CYP3A4) small molecule antagonists: luciferase reporter qHTS assay (AID 1671201). An outline of the steps: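 P450-Glo CYP3A4 luminescent assay: compounds preincubated 10 min at room temperature with enzyme and proluciferin substrate, NADPH regeneration added, 1 h room-temperature reaction, stopped with luciferin detection reagent; luminescence read after 20 min. Ketoconazole positive control.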

The nature of assay [11]: Caspase-3/7 induction in CHO-K1 cells by small molecules, qHTS assay (AID 1346980). Further: nearly all actives have a fitted effect of over 15% in size. An outline of the steps: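 Wild-type CHO-K1 cells exposed to compounds for 17hr at 37 C, 5% CO2. Caspase-3/7 activity then measured by Caspase-Glo 3/7 luminescence after 30min at room temperature.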
A short description of assay [12]: Caspase-3/7 induction in HepG2 cells by small molecules, qHTS cell viability counter screen (AID 1346981). Further: series mostly up to about 92 µM; nearly all actives have a fitted effect of over 30% in size. The procedure, abridged: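 Fluorescence read-out of live-cell protease activity (CellTiter-Fluor) after 1 hr with reagent. This was measured in the same wells as the caspase-3/7 luminescence, on HepG2 cells exposed to DMSO-dissolved compounds for 16 hr at 37 C.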

The target of assay [13] is Nuclear receptor subfamily 1 group I member 2 (Rattus norvegicus) (UniProt Q9R1A7). As to the kind of experiment: Rat pregnane X receptor (rPXR) activation by small molecules, qHTS assay (AID 1346983). Further: nearly all actives have a fitted effect of over 20% in size. Conditions: rPXR luciferase reporter cells, One-Glo luminescence, 24 h; max activation: hits give high values. The procedure, abridged: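 Cell-based rPXR activation assay: rPXR cells, 2,000 per well, rested 5hr at 37 C, then exposed to compounds in DMSO for 24 hr at 37 C. Luciferase activity read by One-Glo luminescence after 30 min at room temperature.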
Chain of Nuclear receptor subfamily 1 group I member 2 (Rattus norvegicus) (Q9R1A7 whole entry, looked up): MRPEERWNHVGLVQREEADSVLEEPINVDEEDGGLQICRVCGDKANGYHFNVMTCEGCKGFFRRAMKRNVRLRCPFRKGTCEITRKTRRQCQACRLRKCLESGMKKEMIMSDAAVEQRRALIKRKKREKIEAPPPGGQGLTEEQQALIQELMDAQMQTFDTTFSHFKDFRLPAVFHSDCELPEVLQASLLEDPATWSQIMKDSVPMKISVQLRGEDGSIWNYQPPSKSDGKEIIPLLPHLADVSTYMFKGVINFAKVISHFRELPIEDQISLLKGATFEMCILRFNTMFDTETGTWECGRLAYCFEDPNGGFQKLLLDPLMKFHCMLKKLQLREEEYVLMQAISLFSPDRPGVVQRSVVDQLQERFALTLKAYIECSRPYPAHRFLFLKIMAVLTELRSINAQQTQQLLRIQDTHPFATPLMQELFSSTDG

The target of assay [14] is Nuclear receptor subfamily 1 group I member 2 (Homo sapiens) (UniProt O75469). Put plainly: CYP3A4 induction through human pregnane X receptor (PXR) by small molecules, qHTS assay (AID 1346984). Further: nearly all actives have a fitted effect of over 40% in size. An outline of the steps:
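HepG2-derived DPX-2 line carrying PXR plus a CYP3A4-promoter luciferase reporter; cells plated 5 hr, compound-exposed 24 hr at 37C. CYP3A4 activity probed with 3uM (final) Luciferin-IPA for 3hr, then luciferase read after One-Glo.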

The target is the same in assay [15]. As to the kind of experiment: Human pregnane X receptor (PXR) activation by small molecules, qHTS assay (AID 1346985). Further: nearly all actives have a fitted effect of over 40% in size. Further: potency means the concentration at half of the fitted maximal effect. An outline of the steps:
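DPX-2 cells (HepG2 co-transfected with a PXR response element and a CYP3A4-promoter luciferase construct) were seeded at 2,000 per well, rested 5 hr at 37C, then exposed to DMSO-dissolved compounds for 24 hr. Activation was read as luciferase luminescence.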

Molecules are shown by their SMILES. Values without a mark were called inactive. Inconclusive results are not listed. Active and inactive are the calls of the source. The call rests on the fitted dose curve; in most records, active means well fitted curve in the direction sought with a large enough effect in the repeat runs; inconclusive means weak or mixed curves; inactive means no such curve, though single readings can be large; an effect the other way counts as inactive or inconclusive.
On the % scale 0 is the no-effect control and ±100 the full control effect.

Chain of Cytochrome P450 1A2 (Homo sapiens) (P05177 whole entry, looked up): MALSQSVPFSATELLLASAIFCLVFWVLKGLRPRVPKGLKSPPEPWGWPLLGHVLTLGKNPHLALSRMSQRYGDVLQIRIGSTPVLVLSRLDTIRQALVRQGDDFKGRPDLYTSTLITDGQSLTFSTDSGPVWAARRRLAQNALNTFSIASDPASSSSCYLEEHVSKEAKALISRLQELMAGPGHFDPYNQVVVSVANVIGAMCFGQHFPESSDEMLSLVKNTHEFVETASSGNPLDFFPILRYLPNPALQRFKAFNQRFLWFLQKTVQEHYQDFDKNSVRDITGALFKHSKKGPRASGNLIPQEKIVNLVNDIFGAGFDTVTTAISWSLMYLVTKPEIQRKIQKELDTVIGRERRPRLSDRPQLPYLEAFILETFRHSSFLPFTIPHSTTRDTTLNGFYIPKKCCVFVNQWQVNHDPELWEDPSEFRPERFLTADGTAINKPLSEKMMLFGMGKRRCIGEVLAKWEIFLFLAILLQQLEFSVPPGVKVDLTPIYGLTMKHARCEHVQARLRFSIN
Chain of Cytochrome P450 2C9 (Homo sapiens) (P11712 whole entry, looked up): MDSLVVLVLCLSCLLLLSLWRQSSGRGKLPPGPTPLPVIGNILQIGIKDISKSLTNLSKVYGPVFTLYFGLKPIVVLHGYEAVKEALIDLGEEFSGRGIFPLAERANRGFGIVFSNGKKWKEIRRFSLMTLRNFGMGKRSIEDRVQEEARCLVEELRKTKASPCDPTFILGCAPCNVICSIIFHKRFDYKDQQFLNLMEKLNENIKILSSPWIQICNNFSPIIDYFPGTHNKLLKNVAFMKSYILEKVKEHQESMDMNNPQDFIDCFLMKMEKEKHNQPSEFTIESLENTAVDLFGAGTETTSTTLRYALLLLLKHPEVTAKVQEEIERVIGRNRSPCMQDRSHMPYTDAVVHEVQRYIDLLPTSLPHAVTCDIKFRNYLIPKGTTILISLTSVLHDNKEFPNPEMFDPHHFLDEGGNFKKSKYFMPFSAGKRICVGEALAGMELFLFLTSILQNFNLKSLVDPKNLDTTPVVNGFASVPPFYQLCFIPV
Chain of Nuclear receptor subfamily 1 group I member 2 (Homo sapiens) (O75469 whole entry, looked up): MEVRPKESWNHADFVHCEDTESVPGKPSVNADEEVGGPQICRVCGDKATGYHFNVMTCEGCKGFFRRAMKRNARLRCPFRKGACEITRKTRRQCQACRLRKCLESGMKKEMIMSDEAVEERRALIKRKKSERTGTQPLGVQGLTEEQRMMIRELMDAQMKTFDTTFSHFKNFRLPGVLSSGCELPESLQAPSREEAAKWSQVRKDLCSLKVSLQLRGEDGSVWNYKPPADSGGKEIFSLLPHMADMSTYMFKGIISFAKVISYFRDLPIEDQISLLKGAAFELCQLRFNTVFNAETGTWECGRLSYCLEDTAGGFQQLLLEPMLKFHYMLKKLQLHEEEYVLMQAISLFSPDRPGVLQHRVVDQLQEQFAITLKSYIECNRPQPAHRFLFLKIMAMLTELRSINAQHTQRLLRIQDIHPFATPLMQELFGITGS
Chain of Cytochrome P450 3A4 (Homo sapiens) (P08684 whole entry, looked up): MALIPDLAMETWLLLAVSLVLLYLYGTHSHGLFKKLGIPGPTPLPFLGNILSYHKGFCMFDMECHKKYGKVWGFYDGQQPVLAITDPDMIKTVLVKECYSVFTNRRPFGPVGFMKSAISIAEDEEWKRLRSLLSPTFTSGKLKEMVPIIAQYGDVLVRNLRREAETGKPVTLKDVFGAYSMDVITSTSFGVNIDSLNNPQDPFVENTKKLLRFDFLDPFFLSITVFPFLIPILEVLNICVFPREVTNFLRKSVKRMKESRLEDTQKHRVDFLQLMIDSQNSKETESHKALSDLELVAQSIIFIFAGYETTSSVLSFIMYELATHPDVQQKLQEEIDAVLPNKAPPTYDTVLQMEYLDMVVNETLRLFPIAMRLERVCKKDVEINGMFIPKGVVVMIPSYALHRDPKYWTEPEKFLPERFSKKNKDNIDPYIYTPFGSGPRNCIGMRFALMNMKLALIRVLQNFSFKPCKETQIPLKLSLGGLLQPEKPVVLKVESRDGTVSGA
Chain of Cytochrome P450 2D6 (Homo sapiens) (P10635 whole entry, looked up): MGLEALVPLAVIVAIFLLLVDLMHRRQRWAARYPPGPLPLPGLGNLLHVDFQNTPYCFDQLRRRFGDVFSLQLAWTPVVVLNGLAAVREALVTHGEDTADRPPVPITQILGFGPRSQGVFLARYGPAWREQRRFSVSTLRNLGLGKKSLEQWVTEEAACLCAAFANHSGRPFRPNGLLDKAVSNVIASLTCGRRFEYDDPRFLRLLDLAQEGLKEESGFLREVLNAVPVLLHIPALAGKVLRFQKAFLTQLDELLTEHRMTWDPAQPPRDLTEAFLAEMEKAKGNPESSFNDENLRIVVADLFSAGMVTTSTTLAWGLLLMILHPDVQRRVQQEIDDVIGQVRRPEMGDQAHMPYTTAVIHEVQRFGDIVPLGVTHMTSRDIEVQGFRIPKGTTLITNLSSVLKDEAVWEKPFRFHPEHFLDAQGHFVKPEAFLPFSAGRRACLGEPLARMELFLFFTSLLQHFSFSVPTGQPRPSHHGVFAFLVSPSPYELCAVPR
Chain of Cytochrome P450 2C19 (Homo sapiens) (P33261 whole entry, looked up): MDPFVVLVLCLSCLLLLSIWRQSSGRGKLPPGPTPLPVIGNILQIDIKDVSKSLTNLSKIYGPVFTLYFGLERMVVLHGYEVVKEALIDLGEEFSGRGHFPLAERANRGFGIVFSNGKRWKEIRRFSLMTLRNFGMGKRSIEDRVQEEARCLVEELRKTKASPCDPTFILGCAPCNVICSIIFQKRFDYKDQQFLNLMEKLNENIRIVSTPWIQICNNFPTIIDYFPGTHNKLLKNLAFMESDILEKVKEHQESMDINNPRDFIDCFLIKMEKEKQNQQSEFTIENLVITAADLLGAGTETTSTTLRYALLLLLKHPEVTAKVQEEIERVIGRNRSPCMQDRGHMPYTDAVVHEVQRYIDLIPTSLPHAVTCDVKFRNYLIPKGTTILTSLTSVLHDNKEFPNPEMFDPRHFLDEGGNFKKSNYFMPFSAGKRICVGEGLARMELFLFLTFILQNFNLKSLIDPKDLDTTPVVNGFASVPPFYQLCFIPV

Consider `O=C(O)C[C@H](NC(=O)OCc1ccccc1)C(=O)O`, for which the Potency result in assay [1], in [2], in [3], in assay [4], in assay [5] and in assay [6] was “inactive” throughout. Besides, the Potency result in assay [7], in assay [8], in assay [9] and in [10] was “inactive” in each case.
Take `CN1C(=O)c2ccccc2C1=O`: the Potency entry in assay [1], in assay [2], in assay [11], in assay [12], in assay [4] and in assay [9] was “inactive” throughout. Further, in [10], the Potency entry is “inactive”. In addition, the figures for the Potency in [6], in assay [7] and in assay [8] were 79.6 µM (active), 10 µM (active) and 24.5 µM (active), respectively.
Turning to `C=CC(=O)OCC1CC2CC1C1CCC(COC(=O)C=C)C21` (stereo not given), the Potency result in assay [1], in assay [2] and in assay [12] was “inactive” each time. Besides, the Potency in assay [3] is 48.6 µM (active); in [4], 34.4 µM (active); in assay [6], 5.03 µM (active); in assay [7] it was 17.8 µM (active); in [8] it was 35.6 µM (active).
On to `Cc1[nH]cnc1CN1CCc2c(c3ccccc3n2C)C1=O`, for which the Potency result in [1], in assay [2], in assay [3], in [4], in [14] and in assay [15] was “inactive” throughout. The max activation in assay [13] is 1.25%. Moreover, the results for the Potency in [7] and in [8] were 2.19 µM (active) and 0.812 µM (active), respectively.
Consider `O=C(/C=C/c1ccccc1)OCCc1ccccc1`, for which the Potency entry in [1], in assay [2], in [3], in assay [12], in assay [4] and in assay [5] was “inactive” in each case. In addition, in assay [10], the Potency result was “inactive”. The Potency in assay [6] is 20 µM (active); in [7], 25.2 µM (active); in [8], 6.33 µM (active); in [9] it was 49 µM (active).
Turning to `Clc1cc(Cl)nc(Cl)n1`, the Potency result in assay [1], in assay [2], in assay [3], in assay [4], in assay [7] and in assay [9] was “inactive” throughout. In [10], the Potency entry is “inactive”. Moreover, in assay [8], the Potency is 36 µM (active).
As for `CN1C(=O)N(c2ccccc2Br)Cc2cnc(Nc3ccc4c(c3)OCC(CO)O4)nc21` (stereo not given), the Potency was 30.6 µM (active) in assay [1]; 6.11 µM (active) in [2]; 24.3 µM (active) in assay [3]; 0.0154 µM (active) in assay [4]; 11.2 µM (active) in [7]; 28.3 µM (active) in assay [8]. Also, the Potency entry in [10] was “inactive”.
In the case of `O=c1[nH]c2ccc(Cl)cc2o1`, the Potency entry in assay [1], in assay [2], in assay [12], in [5], in [7] and in assay [9] was “inactive” throughout. Also, the Potency result in assay [10] was “inactive”. For the same molecule, the Potency in assay [6] is 79.6 µM (active); in assay [8], 10 µM (active).
For `CN(C(=O)CN(CCO)CC(=O)N(C)C(C)(C)Cc1ccccc1)C(C)(C)Cc1ccccc1`, the Potency entry in assay [1], in assay [2], in assay [11], in assay [12], in assay [8] and in assay [9] was “inactive” each time. The Potency in [4] was 2.37 µM (active); in assay [15], 8.91 µM (active); in assay [5] it was 4.36 µM (active); in [7], 30.9 µM (active).
Regarding `C[C@H]1C[C@H](O)c2ccsc2S1(=O)=O`, the Potency result in assay [1], in assay [2], in [11], in assay [12], in [4] and in [5] was “inactive” in each case. The Potency entry in assay [7] and in [10] was “inactive” in each case.
